Records with an inconclusive call do not appear. Calls of active or inactive are those of the source. Calls come from the whole dose curve; as a rule, active = well fitted inhibition curve with a large enough effect; inconclusive = small, poorly fitted or top-dose-only effect; inactive = flat fitted curve, though single readings scatter.
Tested on: 7G8
Assay: qHTS profiling for inhibitors of Plasmodium falciparum proliferation (AID 504749); note: nearly all actives have a fitted effect of over 60% in size;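 for activity, negative = inhibition: 0% = DMSO vehicle and full inhibition = artemisinin control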
Conditions: P. falciparum in erythrocytes, SYBR Green DNA, 72 h; series mostly up to 28.7 µM; activity, negative = inhibition: at the top concentration
Outline: (§1)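 Fluorescence of SYBR Green-bound parasite DNA, read at 485/535 nm, served as the growth measure. Infected erythrocytes were cultured with compound 72 h; artemisinin (0.29 uM) and DMSO wells defined the normalization range.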
Potency is the fitted concentration of half-maximal effect.

Structure (SMILES)	Potency	activity, negative = inhibition
C[C@@H](NCCCc1cccc(C(F)(F)F)c1)c1cccc2ccccc12	1120 nM (active)	–
COc1cc(NCc2ccc3nc(N)nc(N)c3c2C)cc(OC)c1OC	79.4 nM (active)	–
NC(N)=NC(N)=NCCc1ccccc1	–	-19.5% [at 12.8 µM] (inactive)
OC(Cn1cncn1)(Cn1cncn1)c1ccc(F)cc1F	–	2.15% (inactive)
CCOC(=O)c1ccc(C#Cc2ccc3c(c2)C(C)(C)CCS3)nc1	12600 nM (active)	–
O=c1cc(O)c(Cl)c[nH]1	–	1.6% (inactive)
C1CCC(C(CC2CCCCN2)C2CCCCC2)CC1 (stereo unspecified)	1260 nM (active)	–
CC(C)NCC(O)c1ccc(NS(C)(=O)=O)cc1 (stereo unspecified)	inactive	–
Cc1cccc(N(C)C(=S)Oc2ccc3ccccc3c2)c1	–	-19.7% [at 12.8 µM] (inactive)
CC(=O)Oc1ccccc1C(=O)Nc1ncc([N+](=O)[O-])s1	10000 nM (active)	–
CC[C@H](C)C(=O)O[C@H]1C[C@@H](C)C=C2C=C[C@H](C)[C@H](CC[C@@H]3C[C@@H](O)CC(=O)O3)[C@H]21	–	-28.8% (inactive)
CC(C)OC(=O)C(C(=O)OC(C)C)=C1SC=CS1	–	-17% (inactive)
O=S(=O)(O)CCS	–	15.9% (inactive)
Cc1nnc(NS(=O)(=O)c2ccc(N)cc2)s1	–	-1.68% (inactive)
CNC1CCCN(c2c(F)cc3c(=O)c(C(=O)O)cn(C4CC4)c3c2OC)C1 (stereo unspecified)	–	-25.5% (inactive)
S=P(N1CC1)(N1CC1)N1CC1	–	-10.7% (inactive)
COc1cc2c(Nc3ccc(Br)cc3F)ncnc2cc1OCC1CCN(C)CC1	3160 nM (active)	–
O=c1oc2c(O)c(O)cc3c(=O)oc4c(O)c(O)cc1c4c23	2820 nM (active)	–
N=C(N)c1ccc(OCCCCCOc2ccc(C(=N)N)cc2)cc1	199 nM (active)	–
O=C(O)c1cn(C2CC2)c2cc(N3CCNCC3)c(F)cc2c1=O	3160 nM (active)	–
CCCc1nc(C)c2c(=O)[nH]c(-c3cc(S(=O)(=O)N4CCN(CC)CC4)ccc3OCC)nn12	7080 nM (active)	–
COc1cc([C@@H]2c3cc4c(cc3[C@H](O)[C@H]3COC(=O)[C@H]23)OCO4)cc(OC)c1OC	316 nM (active)	–
CC1=CC(=O)c2ccccc2C1=O	10000 nM (active)	–
Nc1[nH]c(=O)ncc1F	–	18% [at 12.8 µM] (inactive)
Nc1nc(N)c2nc(CNc3ccc(C(=O)NC(CCC(=O)O)C(=O)O)cc3)cnc2n1 (stereo unspecified)	–	-11.9% (inactive)
COC(=O)Nc1nc2ccc(C(=O)c3ccccc3)cc2[nH]1	–	-29.7% [at 12.8 µM] (inactive)
Nc1nc(N)nc(-c2cc(Cl)ccc2Cl)n1	–	2.17% (inactive)
NCCCC(O)(P(=O)(O)O)P(=O)(O)O	–	3.47% (inactive)
COC(=O)Nc1nc2ccc(Sc3ccccc3)cc2[nH]1	–	6.9% [at 12.8 µM] (inactive)
CCc1cc(C(N)=S)ccn1	–	-13% (inactive)

Tested on: AA1029
Assay: as above
Conditions: P. falciparum in erythrocytes, SYBR Green DNA, 72 h; series mostly up to 28.7 µM; activity, negative = inhibition: at the top concentration
Outline: as §1

Structure (SMILES)	Potency	activity, negative = inhibition
C[C@@H](NCCCc1cccc(C(F)(F)F)c1)c1cccc2ccccc12	6310 nM (active)	–
COc1cc(NCc2ccc3nc(N)nc(N)c3c2C)cc(OC)c1OC	1000 nM (active)	–
NC(N)=NC(N)=NCCc1ccccc1	inactive	–
CNNCc1ccc(C(=O)NC(C)C)cc1	–	-7.31% (inactive)
OC(Cn1cncn1)(Cn1cncn1)c1ccc(F)cc1F	–	8.17% (inactive)
CCOC(=O)c1ccc(C#Cc2ccc3c(c2)C(C)(C)CCS3)nc1	–	-20.9% (inactive)
O=c1cc(O)c(Cl)c[nH]1	–	2.11% (inactive)
C1CCC(C(CC2CCCCN2)C2CCCCC2)CC1 (stereo unspecified)	11200 nM (active)	–
CC(C)NCC(O)c1ccc(NS(C)(=O)=O)cc1 (stereo unspecified)	inactive	–
Cc1cccc(N(C)C(=S)Oc2ccc3ccccc3c2)c1	–	5.72% [at 12.8 µM] (inactive)
CC(=O)Oc1ccccc1C(=O)Nc1ncc([N+](=O)[O-])s1	–	-13.3% (inactive)
CC[C@H](C)C(=O)O[C@H]1C[C@@H](C)C=C2C=C[C@H](C)[C@H](CC[C@@H]3C[C@@H](O)CC(=O)O3)[C@H]21	–	-4.77% (inactive)
CC(C)OC(=O)C(C(=O)OC(C)C)=C1SC=CS1	–	10.6% (inactive)
O=S(=O)(O)CCS	–	0.0997% (inactive)
Cc1nnc(NS(=O)(=O)c2ccc(N)cc2)s1	–	0.704% (inactive)
CNC1CCCN(c2c(F)cc3c(=O)c(C(=O)O)cn(C4CC4)c3c2OC)C1 (stereo unspecified)	–	-7.46% (inactive)

Structure (SMILES)	Potency	activity, negative = inhibition
S=P(N1CC1)(N1CC1)N1CC1	–	1.36% (inactive)
COc1cc2c(Nc3ccc(Br)cc3F)ncnc2cc1OCC1CCN(C)CC1	2820 nM (active)	–
O=c1oc2c(O)c(O)cc3c(=O)oc4c(O)c(O)cc1c4c23	–	-23.4% (inactive)
N=C(N)c1ccc(OCCCCCOc2ccc(C(=N)N)cc2)cc1	1000 nM (active)	–
COc1cc([C@@H]2c3cc4c(cc3[C@H](O)[C@H]3COC(=O)[C@H]23)OCO4)cc(OC)c1OC	11200 nM (active)	–
CC1=CC(=O)c2ccccc2C1=O	–	0.424% (inactive)
Nc1[nH]c(=O)ncc1F	–	-0.375% [at 12.8 µM] (inactive)
Nc1nc(N)c2nc(CNc3ccc(C(=O)NC(CCC(=O)O)C(=O)O)cc3)cnc2n1 (stereo unspecified)	–	3.26% (inactive)
COC(=O)Nc1nc2ccc(C(=O)c3ccccc3)cc2[nH]1	–	-9.54% [at 12.8 µM] (inactive)
Nc1nc(N)nc(-c2cc(Cl)ccc2Cl)n1	–	13% (inactive)
CC(C)(Sc1cc(C(C)(C)C)c(O)c(C(C)(C)C)c1)Sc1cc(C(C)(C)C)c(O)c(C(C)(C)C)c1	–	4.66% [at 12.8 µM] (inactive)
COc1ccc(-c2ccc3cc(C(=O)O)ccc3c2)cc1C12CC3CC(CC(C3)C1)C2	–	0.341% (inactive)
NCCCC(O)(P(=O)(O)O)P(=O)(O)O	–	10.4% (inactive)
COC(=O)Nc1nc2ccc(Sc3ccccc3)cc2[nH]1	–	8.33% [at 12.8 µM] (inactive)
CCc1cc(C(N)=S)ccn1	–	0.492% (inactive)

— PubChem BioAssay (NCATS)
